# Screening data from PubChem.
# Shown is part of a subset that was picked to be rich in hits.
# RMI-FANCM inh – inhibitors of human RMI core complex binding to FANCM MM2; Fluorescence polarization, RMI core complex with F-MM2 peptide; hits give low values; 70,000 compounds, 0.58% hits; FP signal (polarization) at 33 µM; in the data active = FP signal below about 40
# Active calls of the source: *; ! = not active in a repeat.
SMILES,RMI-FANCM inh
CCOc1ccccc1NC(=O)Cn1c(=O)n(CCCCC(=O)NC(C)C)c(=O)c2ccccc21,74
CC(C)c1cc(=O)[nH]c(-n2nc(-c3cccs3)cc2NC(=O)c2cccs2)n1,75
C=CCN1C(=O)C2C3C=CC(O3)C2C1=O (stereo not given),63
O=C(/C=C/c1ccco1)c1c(-c2ccccc2)c2cc(Cl)ccc2[nH]c1=O,0*
CCOC(=O)c1ccc(N=Cc2ccccn2)cc1,51
Cc1nc2ccccc2nc1C,53
COC(=O)c1sccc1N/N=C(\C#N)C(=O)c1ccc(Cl)cc1,58
O=C(NCCC1=CCCCC1)C(=O)Nc1cccc(N2CCCC2=O)c1,58
O=C(Nc1nnc(-c2ccno2)o1)C1CCN(S(=O)(=O)c2ccc(F)cc2)CC1,53
Cc1ccc(C)c(C(=O)/C=C/c2cccc(F)c2)c1,61
CCN(c1ccccc1)S(=O)(=O)c1ccc(C(=O)N(CCCN(C)C)c2nc3cc4c(cc3s2)OCO4)cc1,135
COc1ccc(-c2nnc3ccc(OCCNC(=O)c4ccc5c(c4)OCO5)nn23)cc1,68
CC1=NN(c2ccccc2)C(=O)/C1=C\c1cc(C)n(-c2ccccc2)c1C,83
O=C(Cc1ccccc1)NN1C(=O)/C(=C/c2cccc([N+](=O)[O-])c2)SC1=S,59
Cc1nc(-c2ccccc2)sc1C(=O)NCCn1nc(-c2ccncc2)ccc1=O,66
Cc1c(C)c(C)c(C(=O)CCc2cccc(N=Cc3cc(Cl)cc(Cl)c3O)c2)c(C)c1C,40
Nc1nnc(-c2ccccc2Cl)o1,71
Cc1cccc(N2C(=O)/C(=C/C=C/c3ccco3)SC2=S)c1C,9*
CCc1c(C#N)c(SCCC(=O)Nc2ccc(-c3nc4ccccc4s3)cc2)nc2c1C(=O)CC(C)(C)C2,94
CN1CCc2nc(N)sc2C1,64
Cn1nc(C(=O)Nc2nccs2)ccc1=O,63
Cc1c2c(n3c(nc4ccccc43)c1C#N)SCC2,24*
CCOC(=O)Cn1c(=O)n(-c2ccc(C)cc2)c(=O)c2oc3ccccc3c21,57
Fc1ccc(-c2cc3c(SCc4cccc(C(F)(F)F)c4)nccn3n2)cc1,69
Cc1ccc(C(=O)NN2C(=O)/C(=C/c3ccc(N(C)C)cc3)SC2=S)cc1,104
SMILES,RMI-FANCM inh
COc1cccc(OCC(=O)Nc2cc(C)nn2-c2nc3c(cnn3-c3ccc(C)c(C)c3)c(=O)[nH]2)c1,65
Cc1cc(Cl)c(Cl)cc1S(=O)(=O)Nc1ccccc1C(=O)O,63
Cc1ccc(C)c(Cn2nc(C3CCN(S(C)(=O)=O)CC3)n(C)c2=O)c1,61
Cn1c(=O)cc2c3c(c(NS(=O)(=O)c4ccccc4)ccc31)C(=O)c1ccccc1-2,9*
O=C(Cc1ccc([N+](=O)[O-])cc1)N/N=C\c1cn(-c2ccccc2)nc1-c1ccccc1,53
O=C(Nc1cccc(C(F)(F)F)c1)NC1CC(=O)N(c2ccc3c(c2)OCCO3)C1 (stereo not given),61
CC(C)CS(=O)(=O)Nc1ccc2c(c1)C(=O)N(C)CCO2,65
CCOc1ccc(Nc2nn3c(=O)c4cc(C)ccc4nc3s2)cc1,96
Nc1ccc(C(=O)O)c2c(C(=O)O)cccc12,19*
Cc1cccc(Nc2ccccc2C(=O)O)c1C,25*!
COCCN1CCCc2ccc(N)cc21,-72*
Cc1cc2ncn(S(=O)(=O)N3CCCC3)c2cc1C,59
CCOC(=O)N1CCN(C(=O)CSc2nnc(Cc3cccn3C)n2-c2ccc(Cl)cc2)CC1,63
O=C(CCc1ccc(O)cc1)N/N=C\C=C\c1ccccc1,58
COC(=O)c1sc(-c2ccccc2)cc1NC(=O)c1ccccc1Cl,61
CCOc1ccc2c(c1)=CC(=Cc1sc(=S)n(CC3CCCO3)c1O)C(=O)N=2 (stereo not given),23*
Cc1ccc(Cl)c2sc(N3CCOCC3)nc12,53
COCCNS(=O)(=O)c1ccc(Cl)c(C(F)(F)F)c1,70
CS(=O)(=O)c1ccc2nc(NC(=O)c3ccc(-c4ccccc4)cc3)sc2c1,73
CC(/C=C1\SC(=O)NC1=S)=C\c1ccccc1,36
COc1ccc(C)cc1NC(=O)CN1CCCN(Cc2ccccc2F)S1(=O)=O,75
CCS(=O)(=O)c1ccc(C(=O)N(CCN2CCOCC2)c2nc3c(F)cccc3s2)cc1,52
CN1CCCc2cc(CCNC(=O)c3ccccc3Cl)ccc21,61
CCN(CC)CCNC(=O)C(=O)NCc1n[nH]c(=O)c2ccccc12,56
CCOC(=O)c1ccc(-c2ccc(/C=C3\SC(=O)NC3=S)o2)cc1,-42
SMILES,RMI-FANCM inh
COc1ccc(Oc2ccc([N+](=O)[O-])c3nonc23)cc1,4*
Cc1ccc(-n2c(C)nc3ccc(NC(=O)Nc4ccc(F)c(Cl)c4)cc3c2=O)cc1,72
COc1cc(O)c2c(c1)C(=O)c1cc(C)cc(O)c1C2=O,55
Cc1ccc2sc(N3CCN(C(=O)c4ccno4)CC3)nc2c1C,54
Cc1coc(C)c1C(=O)O,57
COc1ccc(CC(=O)NCC(c2ccsc2)N2CCc3ccccc3C2)cc1OC (stereo not given),65
CC(=O)Nc1ccc(SCCCC(=O)N2CCN(c3ccc(F)cc3)CC2)nn1,62
c1ccc(-c2csc(-c3ccc(-c4ccccn4)s3)n2)cc1,71
C=Cc1ccc(CSc2nccn3nc(-c4ccc(F)cc4)cc23)cc1,34*
CCCN1CCCc2cc(CCNC(=O)c3c(F)cccc3F)ccc21,59
CCCN1CCCc2cc(CCNC(=O)OCC)ccc21,31*
COc1cccc(OC)c1C(=O)N[C@@H]1C(=O)N2[C@@H]1SC(C)(C)[C@@H]2C(=O)O,67
O=c1cc(O)n(Cc2ccco2)c(=S)[nH]1,26*
Cc1cc(Nc2ccc(N(C)C)cc2)c2ccc(C(F)(F)F)cc2n1,19*
COc1ccc(C)cc1NC(=O)C(=O)NCC(c1ccsc1)N1CCc2ccccc2C1 (stereo not given),65
Cc1cc[n+](-c2[nH]c(=O)sc2/C=N\NC(=O)c2ccccc2[O-])cc1,1*
COC(=O)C1=C(C)NC(C)=C(C(=O)OCC(C)C)C1c1ccccc1[N+](=O)[O-] (stereo not given),21*!
COc1ccccc1NC(=O)CSc1oc(-c2ccco2)nc1S(=O)(=O)c1ccc(F)cc1,85
CCOC(=O)c1ccc(Nc2c(C#N)cnc3c(OC)cccc23)cc1,68
Cc1ccc(C)c(OCCCC(C)(C)C(=O)O)c1,12*!
Oc1ccccc1C=Nc1ccccc1SCc1csc(-c2ccc(Cl)cc2)n1,50
CCOC(=O)C1CCCN(c2ncnc3[nH]ncc23)C1 (stereo not given),54
O=C(CC1CSc2nc3c(c(=O)n21)CCCC3)NCc1cccnc1 (stereo not given),62
CCN1CCC[C@H]1CNC(=O)c1cc(S(N)(=O)=O)ccc1OC,22*!
CC(C)(C)/C=N\N/C=C(\C#N)S(=O)(=O)C(C)(C)C,56
SMILES,RMI-FANCM inh
Nc1ccc(O)c(C(=O)O)c1,55
CC1=C(C(=O)Nc2ccccc2)C(c2ccco2)C(C#N)=C(SCC(=O)Nc2cccc(S(=O)(=O)N(C)C)c2)N1 (stereo not given),69
COCCN1CCCc2ccc(NS(=O)(=O)c3cc(Cl)ccc3C)cc21,64
CCOC(=O)c1[nH]c2c(c1C)C(=O)CCC2,59
CCOCCn1c(=NC(=O)c2ccnn2C)sc2cc(OCC)ccc21,68
O=C(Nc1cccc(C(F)(F)F)c1)c1ccc(Cl)cc1,58
S=c1[nH]nc(CCCOc2ccc(Cl)cc2Cl)n1-c1ccccc1,58
